Source: publication PMC4552634, “A New Set of Chemical Starting Points with Plasmodium falciparum Transmission-Blocking Potential for Antimalarial Drug Discovery” (PLoS ONE, 2015)
Read-outs that look alike come from different tables or passages of the source. Screen size: about 13,000 compounds; about 3,200 (25%) showed an effect of 50% or more. This is one part of the list.

System: P. falciparum stage V gametocytes
Set-up: BacTiter-Glo ATP luminescence viability of purified stage V gametocytes in 384-well plates, per cent inhibition versus DMSO
Settings: 48 h, 5 µM, inhibitor

Structure (SMILES)	% Inhibition [%]	% Inhibition (% Inhibition) [%]
FC(F)(F)c1ccc2nc(-c3cccc(-c4ccc(CNCCc5ccncc5)cc4)c3)[nH]c2c1 [TCMDC-132845]	-28.78	–
Cn1cnc(CCNC(=O)c2cccc(-c3cccc(-c4nc5cc(C(F)(F)F)ccc5[nH]4)c3)c2)c1 [TCMDC-132496]	22.81	–
CN(c1cc(NC(=O)c2ccc(F)cc2)ccn1)C1CCN(Cc2cccc(O)c2)CC1 [TCMDC-134966]	-19	–
Cc1noc(C)c1-c1ccc2c(Nc3ccccc3C(C)(C)C)c(C(=O)NCc3cccc4ccccc34)cnc2c1.Cl [TCMDC-136375]	-44.64	–
O=C1COC(c2ccccc2)(c2ccccc2)CN1CC1CCN(Cc2ccc(O)cc2Cl)C1 (centres unmarked) [TCMDC-136338]	44.26	–
CC[C@H]1CN2CC[C@H]1C[C@H]2[C@H](O)c1cc(-c2ccc(SC)cc2)nc2ccc(OC)cc12 [TCMDC-141196]	82.69	–
O=C(C=Cc1ccc(Cl)c(Cl)c1)NCCCCCN1CCC(CCCNC(=O)c2ccc3c(c2)OCO3)CC1 [TCMDC-139574]	21.18	–
COc1ccc2ncc(F)c(C(O)CN3CCC(NCc4ccc5c(n4)NC(=O)CO5)CC3)c2c1 (centres unmarked) [TCMDC-135531]	–	14.63
O=C(NCC1CCC(C(=O)NCCc2ccc(Cl)c(Cl)c2)CC1)c1ccc(O)c(-c2ccc(Cl)c(Cl)c2)c1 (stereo not drawn) [TCMDC-140893]	30.85	–
CCOC(=O)c1ccc(Nc2cc(Nc3ccc(C(=O)OCC)cc3)nc(C)n2)cc1 [TCMDC-125781]	36.3	–
Nc1nc(N)c2c(ccc3ccccc32)n1 [TCMDC-131942]	19.03	–
Cc1cc(NC2CCCC2)nc(Nc2ccccc2C)n1 [TCMDC-133473]	-0.2818	–
CCCCCC(C)(C)NC[C@@H](O)[C@H](Cc1ccccc1)NC(=O)c1cc(NCC)cc(N2CCCC2=O)c1 [TCMDC-138912]	10.89	–
C=C1N(C)c2cc([N+](=O)[O-])c(N)cc2C1(C)C [TCMDC-125319]	-63.8	–
CN1CCN(c2cc3c(cc2Cl)CCN3C(=O)Cc2ccc(NC(=O)Nc3cccc4ccccc34)cc2)CC1 [TCMDC-139472]	-2.627	–
CN1CC=C(c2c[nH]c3ccc(Br)cc23)CC1 [TCMDC-139098]	-11.28	–
FC(F)(F)c1ccc2[nH]c(-c3cccc(-c4cccc(CNCc5cnn(-c6ccccc6)n5)c4)c3)nc2c1.O=C(O)C(F)(F)F [TCMDC-132966]	-44.07	–
CNCCCNCc1ccc(-c2ccc(F)c(Cl)c2)o1 [TCMDC-125237]	65.13	–
CCCCCCN1CCC(NCc2ccc(CN(C)C)cc2)CC1 [TCMDC-141662]	16.26	–
CC(=O)C1=NN(c2ccc(C)cc2)C(c2cccs2)N1c1ccccc1 (centres unmarked) [TCMDC-125627]	-78.13	–
CC(=O)N/N=C/[C@H](CCc1ccccc1)NC(=O)[C@H](CC(C)C)NC(=O)c1ccc(F)cc1 [TCMDC-135965]	1.649	–
CC(C)c1ccc(NC(=O)N2CCc3ccc(OCCN(C(C)C)C(C)C)cc32)c(Br)c1 [TCMDC-140252]	63.96	–

Structure (SMILES)	% Inhibition [%]	% Inhibition (% Inhibition) [%]
CCN(CC)c1ccc(C(c2ccc(N(CC)CC)cc2)c2cccc([N+](=O)[O-])c2)cc1 [TCMDC-131244]	-3.754	–
O=C(C1CC1c1ccccc1)N(Cc1ccc(-c2ccc(CNCCc3ccccc3)cc2)cc1)C1CCNCC1 (stereo not drawn) [TCMDC-141443]	108.5	–
Cc1cc(CNCCCCCCCNCc2ccc(Cl)cc2)ccc1O [TCMDC-140417]	-6.741	–
O=C(NCCN1CCCC1)N1CCCN(c2ncnc3cc(-c4ccc(F)cc4)sc23)CC1 [TCMDC-134393]	93.57	–
Cc1cc(NC(=O)NCCN2CCC(NS(=O)(=O)c3ccc(C(F)(F)F)cc3)C2)c2ccccc2n1 (stereo not drawn) [TCMDC-136140]	44.51	–
CSc1ccc2nccc(Nc3ccc(Oc4ccccc4)cc3)c2c1 [TCMDC-138375]	-18.84	–
COc1cc(NC(=O)/C=C/c2cc(F)cc(F)c2F)cc(OCCN2CCCCC2)c1 [TCMDC-140932]	-50.87	–
O=C(/C=C/c1ccc(Cl)c(Cl)c1)NCCCCCN1CCC(NC(=O)Nc2ccc(Oc3ccccc3)cc2)C1 (centres unmarked) [TCMDC-139528]	-43.31	–
Cc1ccc(S(=O)(=O)c2nc(S(=O)(=O)c3ccccc3)sc2NCC2CCCO2)cc1 (stereo not drawn) [TCMDC-124749]	4.322	–
COc1ccc(-c2nc(NC(=O)Cc3coc4cc(OC)ccc34)sc2C)cc1 [TCMDC-124497]	27.62	–
O=C(N[C@@H](Cc1ccccc1)CN1CCC(Oc2ccc(F)cc2)CC1)c1ccc(OCCCN2CCCCC2)cc1 [TCMDC-135416]	28.27	–
O=C(Nc1cccc(-c2nn3ncccc3c2-c2ccnc(Nc3cccc(C(F)(F)F)c3)n2)c1)c1c(F)cccc1F [TCMDC-135549]	-33.07	–
COCn1ncc2cc(-c3cccc(NC(=O)c4csc(NC(C)=O)n4)c3)ccc21 [TCMDC-133146]	24.99	–
Cc1cc(NC(=O)Nc2cccc(Cl)c2Cl)c2ccccc2n1 [TCMDC-138971]	10.53	–
CCCOc1ccc(N2C(N)=NC(N)=NC2(C)C)cc1 [TCMDC-137702]	-17.71	–
CCOC(=O)C1=C(C)N=c2sc(=Cc3cc(Cl)ccc3O)c(=O)n2C1c1ccc2c(c1)OCO2 (stereo not drawn) [TCMDC-124113]	66.04	–
O=C(/C=C/c1ccc(Cl)c(Cl)c1)N1CCC(CCN2CCC(c3c[nH]c4cc5c(cc34)OCO5)CC2)CC1 [TCMDC-139836]	55.11	–
CCC(C)OC(=O)C1=C(C)NC2=C(C(=O)CC(c3ccc(OC)c(OC)c3)C2)C1c1ccc(C)o1 (centres unmarked) [TCMDC-123735]	31.33	–
CCNc1cc(C(=O)N[C@@H](Cc2ccccc2)[C@H](O)CNC2(Cc3cccc(Cl)c3)CCC2)cc(N2CCCCS2(=O)=O)c1 [TCMDC-135383]	17.64	–
O=C(Nc1ccc(N2CCCN(Cc3cccc(F)c3)CC2)cc1)c1ccccc1 [TCMDC-135014]	-40.3	–
O=C(NC1CC1)c1ccc(N2CCC(c3ccccc3)CC2)nc1 [TCMDC-134590]	17.19	–
O=C(NC1CC1)c1cnc(N2CCN(Cc3ccc(Cl)cc3)CC2)c(Cl)c1 [TCMDC-134601]	8.945	–

Structure (SMILES)	% Inhibition [%]	% Inhibition (% Inhibition) [%]
COc1ccc(CCN(C)CCOc2ccc(NC(=O)c3cccc4cc5ccccc5nc34)cc2)cc1OC [TCMDC-132112]	-28.68	–
COc1cc2c(cc1OC)CN(c1cc(N)c3cc(OC)c(OC)cc3n1)CC2.CS(=O)(=O)O [TCMDC-131968]	54.76	–
Cc1cccc(OC(C)C(=O)Nc2cc(C(F)(F)F)ccc2N2CCOCC2)c1 (stereo not drawn) [TCMDC-125116]	-67.15	–
O=C(Cn1c(CCc2cccc(F)c2F)cc(=O)c2cccnc21)N(CCN1CCCC1)Cc1ccc(-c2ccc(C(F)(F)F)cc2)cc1 [TCMDC-141463]	53.17	–
CCS(=O)(=O)c1ccc(/C(=N/OC)c2ccc[nH]2)cc1 [TCMDC-139022]	-5.005	–
CC(=O)N(C)c1ccc(C(=O)Nc2cccc(-c3cccc(-c4nc5ccc(C(F)(F)F)cc5[nH]4)c3)c2)cc1 [TCMDC-136849]	-19.52	–
O=C(Nc1cc(F)c(F)c(-c2cccnc2)c1)N1CCc2cc(Cl)c(Cl)cc21 [TCMDC-139065]	25.18	–
Fc1ccc2[nH]c(-c3cccc(-c4cccc(CNCC5CCCO5)c4)c3)nc2c1.O=C(O)C(F)(F)F (stereo not drawn) [TCMDC-133091]	-32.27	–
CC(C)(C)c1ccc(NC(=O)c2ccc(CN3CCCN(Cc4cccc(C#N)c4)CC3)cc2)cc1 [TCMDC-136430]	8.252	–
CS(=O)(=O)c1ccc(CCNCc2ccc(-c3cccc(-c4nc5ccccc5[nH]4)c3)cc2)cc1.O=C(O)C(F)(F)F [TCMDC-132558]	87.75	–
COc1ccc2ncc(F)c(CCN3CC[C@@H](CNCc4cc5c(cn4)OCS5)C3)c2n1 [TCMDC-135643]	33.53	–
Cc1sc2nc(CN3CCCC3)nc(-n3c(NCCO)nc4ccccc43)c2c1C [TCMDC-124811]	45.04	–
COc1ccccc1/C=C/C(=O)NC1CCC(CCN2CCc3ccc(-c4cc(C)no4)cc3CC2)CC1 (centres unmarked) [TCMDC-139975]	80.37	–
O=C(c1ccc(OCCn2ccnc2)cc1)N1CCC(c2ccc(Br)cc2)C1 (stereo not drawn) [TCMDC-134837]	38.05	–
CCOc1ccc2nc(NC(=O)c3csnn3)sc2c1 [TCMDC-125075]	43.02	–
O=C(/C=C/c1c(Cl)cccc1Cl)NC1CCC(CN2CCC(c3c[nH]c4ccncc34)CC2)CC1 (centres unmarked) [TCMDC-140220]	108.5	–
COc1ccc(OCCON)cc1 [TCMDC-123473]	14.77	–
c1ccc2nc(NCCCCCCCCNc3ccc4ccccc4n3)ccc2c1 [TCMDC-137745]	26.97	–
CCN(CCN(C)C)Cc1ccc(-c2ccc(NS(=O)(=O)c3cccc4cccnc34)cc2)cc1 [TCMDC-136600]	46.29	–
CC(C)(C)c1ccc(CNC(=O)c2ccc(-c3nc4ccc(C(C)(C)C)cc4[nH]3)cc2)cc1 [TCMDC-140455]	76.42	–
O=C(NCCc1ccccc1F)c1ccc(N2CCN(c3ccncc3)CC2)cn1 [TCMDC-135154]	-6.834	–
